Only some compounds are listed: those with a hit (about 21% of all), similar ones and a draw of the others.
Cycloheximide cs: Cycloheximide Counterscreen for Small Molecule Inhibitors of Shiga Toxin; cell reporter, cycloheximide protein synthesis inhibition counterscreen; max response, %; AID 2314, 2010; 12% of 300,000 active; in the data active means max response mostly above about 13%, no sharp cut-off; inactive means mostly below about 14%; further: read at 38.3 µM for the half of the compounds with a filed dose; 0% is about no effect
Shiga toxin inh: A qHTS for Small Molecule Inhibitors of Shiga Toxin. Vero cells, Shiga toxin protein synthesis inhibition reporter. inhibition, % at 38.7 µM. 9.2% of 290,000 active; in the data active means inhibition mostly above about 28%, no sharp cut-off; inactive means mostly below about 43%; further: 0% is about no effect
NS1 inh: qHTS Assay for Inhibitors of Influenza NS1 Protein Function | Potency, µM (doses to about 46.1 µM), without a hit: top-dose activity, positive = more growth | 0.4% of 270,000 active | AID 2326, 2010; calls by dose curve; further: potency means the concentration at half of the fitted maximal effect; actives are rising curves; nearly all actives have a fitted effect of over 50% in size
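In this qHTS, NS1 from influenza A is expressed in budding yeast, where it slows growth. Cells are switched from glucose to 2% galactose medium (pH 6.0, -URA), treated with compound, and growth recovery is read at OD600.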
Pf growth 96h: Primary qHTS for delayed death inhibitors of the malarial parasite plastid, 96 hour incubation; 6.9% of 320,000 active; Potency, µM (top dose mostly 28.7 µM), without a hit: at the highest dose activity change, negative = inhibition, usual class: inhibitors; P. falciparum luciferase reporter growth, 96 h; further: potency means the concentration at half of the fitted maximal effect; on the % scale 0 is the no-effect control and ±100 the full control effect
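Luminescence readout: decreased luciferase signal marks inhibited growth of reporter-expressing P. falciparum in infected red cells (2% hematocrit, 0.05% parasitemia final), exposed to compound two generations (96 h, 37 C, 5% CO2).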
Pf growth 48h: Primary qHTS for delayed death inhibitors of the malarial parasite plastid, 48 hour incubation; P. falciparum luciferase growth in erythrocytes, 48 h; Potency, µM (highest dose often 28.7 µM), for the others: at the top dose activity change, negative = inhibition, hits mostly inhibitors; 5.9% of 310,000 active; further: potency means the concentration at half of the fitted maximal effect; on the % scale 0 is the no-effect control and ±100 the full control effect
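Growth was read as firefly luciferase luminescence after a 48 h, 37 C, 5% CO2 exposure of compounds to reporter-bearing P. falciparum cultures (0.1% parasitemia, 2% hematocrit final) in Albumax-supplemented RPMI 1640.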
FBPA Giardia inh: qHTS Assay for Inhibitors of Fructose-1,6-bisphosphate Aldolase from Giardia Lamblia; A8B2U2; purified Giardia FBPA; Potency, µM (doses to about 59.6 µM), for the others: top-dose activity, negative = inhibition, actives largely listed as inhibitors; 0.71% of 290,000 active; AID 2451, 2010; further: potency means the concentration at half of the fitted maximal effect; on the % scale 0 is the no-effect control and ±100 the full control effect; nearly all actives have a fitted effect of over 55% in size
Target sequence (A8B2U2 whole entry, looked up): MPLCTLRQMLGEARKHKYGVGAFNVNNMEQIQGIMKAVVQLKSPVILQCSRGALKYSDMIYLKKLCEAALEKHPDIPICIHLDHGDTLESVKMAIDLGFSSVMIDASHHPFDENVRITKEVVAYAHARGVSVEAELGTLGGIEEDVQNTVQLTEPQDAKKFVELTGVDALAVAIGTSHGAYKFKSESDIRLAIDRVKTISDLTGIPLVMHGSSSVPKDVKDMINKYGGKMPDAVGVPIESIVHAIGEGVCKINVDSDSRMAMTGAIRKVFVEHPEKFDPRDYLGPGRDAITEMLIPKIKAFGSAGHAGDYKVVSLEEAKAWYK
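Giardia FBPA (40 nM reagent) was preincubated 10 min at RT with compound (up to 57.5 uM final), then substrate plus GAPDH/TPI/NAD/arsenate coupling system with diaphorase/resazurin was added; resorufin fluorescence (525/598 nm) was read after 20 min.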
Active calls of the source: *; u = inconclusive; x = no result given; [ ] = another dose, or the depositor's remark. Unless noted, the call rests on the fitted dose curve; in most records, active means well fitted curve in the direction sought with a large enough effect; inconclusive means small, poorly fitted or top-dose-only effect, or another doubt; inactive means no such curve, though single readings can be large; an effect the other way counts as inactive or inconclusive.

SMILES	Cycloheximide cs	Shiga toxin inh	NS1 inh	Pf growth 96h	Pf growth 48h	FBPA Giardia inh
CC(=O)Nc1ccc(SC[C@H](CC(C)C)N2CCN(CCc3ccccc3)CCC2=O)cc1	-1	-5	-3%	7.4µM*	9.3µM*	-2%
COc1ccc(CCNC(=O)C2CCC(=O)N(CCc3ccc(OC)cc3)C2)cc1 (stereo unspecified)	16	23	-3%	1%	12%	0%
CCn1c(=N)n(CC(=O)c2ccc(Cl)c(Cl)c2)c2ccccc21	40*	74*	3%	29%	u	-6%
Cc1ccc(S(=O)(=O)N2CCC(=O)N([C@H](COCc3cccc(C)c3)Cc3ccccc3)CC2)cc1	17	15	x	x	x	-1%
CC(=O)Nc1ccc(SCC(Cc2ccccc2)N2CCN(CC(C)C)CCC2=O)cc1 (stereo unspecified)	-3	-8	x	x	x	8%
CCCn1c(NC(=O)c2cccc(S(=O)(=O)N3CCCC3)c2)nc2ccccc21	-8	0	-33%	9.3µM*	u	16%
CC(=O)Nc1ccc(C(=O)N(C)C(C(=O)Nc2ccccc2)c2ccccn2)cc1 (stereo unspecified)	-3	2	-32%	-6%	0%	4%
CC1CCCC(NC(=O)c2ccc3snnc3c2)C1C (stereo unspecified)	8	2	-7%	20%	31%	3%
COc1ccc(CCNC(=O)C2CC(=O)N(C3CCCCC3)C2)cc1OC (stereo unspecified)	8	-12	-4%	u	4%	3%
CN(C)c1nc(N(C)C)nc(N2CC(=O)N(c3ccccc3)C2=N)n1	-9	-4	x	126%	2.9µM*	7%
Cc1c(C(c2ccccc2O)c2c(C)n(C)n(-c3ccccc3)c2=O)c(=O)n(-c2ccccc2)n1C	-3	14	-3%	77%	u	4%
COc1ccc(-c2cc3c(=O)n(CC(=O)NCCCN4CCN(Cc5ccccc5)CC4)ncn3n2)cc1	28*	31	-4%	-2%	29%	x
COCCCC1CCN(C(=O)C2CCC(=O)N(CCc3cccc(F)c3)C2)CC1 (stereo unspecified)	-3	-1	-4%	-7%	-15%	x
O=C(CSc1nc(-c2ccccc2)ns1)NCC1CCCO1 (stereo unspecified)	45*	65*	-5%	40%	30%	x
N#C/C(=C\c1ccc(O)c(O)c1)C(=O)NCCCCc1ccccc1	x	x	x	x	x	-29%
COc1ccccc1C(=O)Nc1ccncc1	-4	x	5%	-15%	31%	12%
Cc1cc(C)n(-c2ccc(NC(=O)C3CCN(Cc4cc(C)c(C)o4)CC3)cc2)n1	-1	-5	3%	-2%	u	-17%
O=c1c(-c2ccnn2-c2ccc(F)cc2)cnc2n1CCS2	-1	-28	1%	x	15%	2%
COc1ccc(NC(=O)c2cccc(N3C(=O)c4ccc(C(=O)Nc5ccc(OC)c(O)c5)cc4C3=O)c2)cc1O	-1	-26	-8%	u	u	x
CC1=NN(C(N)=S)C(=O)C1N=Nc1ccc(S(N)(=O)=O)cc1 (stereo unspecified)	-3	x	19%	25%	6%	18%
COc1c(O)c(=O)n2c3ccccc3c3ccnc1c32	x	x	x	u	10µM*	x
Cc1cc2ccccn2c1C(=O)c1ccncc1	-2	-7	-9%	u	2%	3%
O=C1NC(c2ccccc2)=C(c2nc3ccccc3s2)C(c2ccc(F)cc2)N1 (stereo unspecified)	0	-16	-5%	13µM*	-52%	-1%
N/C(=N\OC(=O)c1ccc2c(c1)OCO2)c1ccc(Cl)cc1	62*	91*	-141%	u	u	-5%
O=C(NCc1nnnn1-c1ccc(F)c(F)c1)c1ccc(S(=O)(=O)N2CCOCC2)cc1	x	x	x	7%	0%	x
SMILES	Cycloheximide cs	Shiga toxin inh	NS1 inh	Pf growth 96h	Pf growth 48h	FBPA Giardia inh
COc1cccc(/C=C2\CCC(C3CCCC3)C2=O)c1OC (stereo unspecified)	38*	97*	-47%	1%	17%	-1%
CC(=O)COC(=O)c1cccc(N2C(=O)C3C4C=CC(C4)C3C2=O)c1 (stereo unspecified)	-6	-16	-18%	13µM*	-7%	1%
CCOc1ccc2nc(SCC(=O)c3cccs3)sc2c1	42*	139*	15%	x	193%	-16%
CCCC(=O)Nc1ncnc2c1ncn2C1OC2COP(=O)(O)OC2C1OC(=O)CCC (stereo unspecified)	x	x	x	-20%	-15%	7%
O=C(CSc1nc2ccc(Nc3nc(N4CCCC4)nc(N4CCCC4)n3)cc2s1)NCc1ccco1	0	-18	3%	u	12µM*	0%
COc1ccc(-c2nc3ccccc3o2)cc1NC(=O)COc1ccc(C(C)(C)C)cc1	13	31	x	x	x	x
COc1cc(/C=C/c2cc(C(=O)O)c3ccccc3n2)cc(OC)c1O	2	3	7%	16%	-4%	-19%
CCN(CC(=O)N1CCOCC1)S(=O)(=O)c1ccccc1	-2	13	-9%	18%	13%	17%
O=C(COC(=O)c1ccc(-c2ccc([N+](=O)[O-])cc2)o1)NC(=O)NC1CCCCC1	1	2	5%	-22%	17%	-6%
CCc1ccn2cc(-c3ccc4c(c3)OCO4)nc2c1	5	-24	-69%	130%	12%	u
COc1ccc(NC(=O)CSc2nnc(-c3cccnc3)o2)c(OC)c1	x	x	x	-4%	5%	x
Cc1nn(C)c(C)c1-c1c(C#N)c(N)nc2c1CCCCCC2	-7	-13	5%	u	u	3%
S=C(c1ccc(OCc2ccccc2)cc1)N1CCCC1	21*	39*	-16%	-10%	35%	9%
O=C(c1cccs1)N1N=C(c2ccccc2)CC1c1ccccc1O (stereo unspecified)	-1	3	12%	19%	3.3µM*	0%
O=c1c2ccccc2nc(SCc2cn3ccsc3n2)n1-c1ccccc1F	30*	41*	16%	x	u	-3%
O=C1[C@@H]2Cc3c([nH]c4ccccc34)C(c3ccccc3)N2C(=O)CN1C1CCN(Cc2ccccc2)CC1 (stereo partly specified)	-10	-6	1%	0.74µM*	9%[0.00184 µM]	3%
Cc1ccc(C2=NO[C@@](CC(=O)O)(C(=O)Nc3ccc4c(c3)OCCO4)C2)cc1	129*	117*	-2%	8%	32%	-19%
Cc1ccc(-c2nc(CN(Cc3c(C)nn(C)c3C)C(C)C)c(C)o2)o1	1	-5	6%	u	-15%	0%
Cc1cc(C(=O)CSc2ccc3c(c2)OCCO3)c(C)n1C1CC1	67*	92*	-10%	77%	99%	-10%
COc1ccc(OC)c(S(=O)(=O)Nc2ccc3c(c2)C(=O)OC3)c1	-2	10	0%	16%	-1%	1%
O=C(NCc1ccccc1)c1ccc(OC2CSC2)cc1	12*	16	-2%	72%	14%	-1%
CN(CC(=O)Nc1ccccc1Br)CC(=O)Nc1ccccc1C(F)(F)F	0	-2	-1%	12%	11%	3%

Source: PubChem BioAssay
